# Assay outcomes: PubChem, National Center for Advancing Translational Sciences (NCATS)
# FUS suppressor: suppressors of FUS proteinopathy in yeast; Potency, µM (doses to about 76.6 µM), usual class: activators; 390,000 tested, 0.24% active; S. cerevisiae FUS-expressing, growth rescue, OD600, 24 h; also: nearly all actives have a fitted effect of over 55% in size
#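 Galactose (2%) drives FUS expression in yeast precultured in raffinose; seeding density OD 0.005. Test compounds incubated 24hr at 30C and 99% humidity before absorbance at 600 nm was measured.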
# aSyn yeast inh: inhibitors of alpha-synuclein toxicity in yeast; AID 652106; 370,000 tested, 0.14% active; Yeast expressing alpha-synuclein, growth rescue, BacTiter-Glo, 24 h; Potency, µM (titrated, usually from 46.1 µM), actives largely listed as activators; also: nearly all actives have a fitted effect of over 65% in size
#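 Readout is rescue of growth in alpha-synuclein-expressing yeast, so inhibitors of toxicity appear as activators. Growth after 24 hr at 30 deg C in galactose medium is quantified by luminescence.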
# TDP-43 yeast inh: TDP-43 toxicity inhibition in yeast; TDP-43 expressing yeast growth rescue, BacTiter-Glo, 24 h; Potency, µM (top dose mostly 46.1 µM), usual class: activators; 410,000 tested, 1.8% active; also: nearly all actives have a fitted effect of over 50% in size
#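 Cell-based yeast growth screen: TDP-43 expression induced in galactose, inoculum OD600=0.02 after raffinose pregrowth to mid-log. Read-out BacTiter-Glo luminescence at 24 hr, 30 deg C; inhibition of toxicity seen as signal increase.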
# Abeta rescue: restores growth of yeast expressing A-beta42 peptide | 410,000 tested, 0.063% active | yeast expressing A-beta42, growth rescue, OD600, 48 h; response scale: 0% DMSO, 100% iron-clioquinol control | Potency, µM (titrated, usually from 46.1 µM), actives largely listed as activators; also: nearly all actives have a fitted effect of over 55% in size
#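 Growth rescue measured by 600 nm absorbance after 48 h yeast culture at 30 C with compound. Values normalized between DMSO and an equimolar ferric chloride plus clioquinol control.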
# Hits are given with their value; – = inactive; ? = inconclusive; · = no result shown; ! = not confirmed by another sample; [ ] = another dose, or the depositor's remark. The list is not random: actives were taken first. Their share in the collection is about 2.1%. Calls follow the shape of the dose curve; as a rule, active = well fitted curve in the direction sought with a large enough effect; inconclusive = small, poorly fitted or top-dose-only effect, or another doubt; inactive = no such curve, though single readings can be large; an effect the other way counts as inactive or inconclusive.
SMILES,FUS suppressor,aSyn yeast inh,TDP-43 yeast inh,Abeta rescue
Cc1ccc(NC(=O)COc2ccccc2C#N)cc1S(=O)(=O)N1CCCCCC1,–,–[1.84 µM],28.2µM,–
CCCN1CNc2c(c(=O)[nH]c(=S)n2CCc2cc(Cl)ccc2Cl)C1,·,–,·,·
CCc1nn(CCCC(=O)NC2CCCCC2C)c(=O)c2cc3occc3n12 (stereo unspecified),–,–,22.4µM,–
O=C(N=c1ccn(-c2nc3ccccc3nc2NS(=O)(=O)c2ccc(Cl)cc2)cc1)c1cccs1,–,–,–,–
O=C(N/N=C/c1cc([N+](=O)[O-])ccc1O)C1CCCCC1,–,3.98µM,–,–
Fc1ccc(COc2ccc(C(=S)N3CCCC3)cc2)cc1,–,–,13µM,?
CSc1ccc(C2C(C#N)=C(N)Oc3c2ccc(=O)c2c(C)oc(C)c32)cc1 (stereo unspecified),22.4µM,?,–,–
COc1ccc(Nc2ncnc3c2cnn3Cc2ccccc2)cc1OC,–,–,–,–
CCc1c(C)sc2c1CCN(Cc1ccc(F)cc1)C2c1ccccc1 (stereo unspecified),–,·,–,–
CCCCCOc1ccc(C(=O)NCC2(c3ccccc3)CCOCC2)cc1,?,–,–,–
Oc1ccccc1-c1cc(-c2ccccc2)n[nH]1,–,–,?,–
COc1cc2nc(N3CCCN(C)CC3)nc(N)c2cc1OC,·,–,·,·
COc1ccccc1C/C(N)=N/OC(=O)c1cccc([N+](=O)[O-])c1C,–,–,20µM,–
O=[N+]([O-])c1cccc(-c2cc(-c3cc(Br)ccc3O)[nH]n2)c1,–,–,12.6µM,–
CN(C)c1ccc(/C=C/c2ncnc3ccccc23)cc1,·,–,·,·
O=C(NC(=S)Nc1ccc(Br)cc1)C1CCCCC1,–,–,–,?
Cc1cc(Nc2ccc(C)c(Cl)c2)n2nc(-c3ccccc3)nc2n1,–,·,–,–
Cc1ccc(Sc2ccc(NC(=O)CCl)cc2)cc1C,–,–,?,–
CC1=NNC(=O)/C1=C\c1cn(-c2ccccc2)nc1-c1ccc(Cl)cc1,·,–,10µM,–
Cc1ccc(Nc2c(-c3ccc(C)o3)nc3cnccn23)cc1,–,–,22µM,–
CC(=O)N1c2ccc(S(=O)(=O)N(C)CC(=O)N(Cc3ccccc3)C(C)C)cc2CC1C (stereo unspecified),–,·,–,–
C=CCNC(=O)N1CCc2[nH]c3ccc(F)cc3c2C1,–,–,–,–
Cc1ccc(/C(N)=N/OC(=O)c2ccco2)cc1,–,–,?,–
O=C(CNCc1ccccc1)Nc1ccccc1-c1ccccc1,–,–,–,–
CC(=O)Nc1ccc(-c2ccnc3c2CC(C)(C(=O)Nc2ccc(C(C)C)cc2)O3)cc1 (stereo unspecified),?,–,35.5µM,–
SMILES,FUS suppressor,aSyn yeast inh,TDP-43 yeast inh,Abeta rescue
COc1cccc(CNc2nccn(-c3cc(C)cc(C)c3)c2=O)c1,–,·,17.8µM,–
Cc1ccc2oc(C(=O)Nc3nc(-c4ccc(F)cc4)ns3)c(C)c2c1,–,·,–,–
O=C1c2ccccc2C(=O)N1C1C=CC=CC=C1,–,?,25.1µM,–
Cn1nc(-c2ccc(F)cc2)nc2c(=O)n(C)c(=O)nc1-2,·,–,·,·
O=C(NCc1cccc(Cl)c1)c1ccc(-c2cccnc2)c2ccoc12,–,–,35.5µM,–
C=CCN1C(=O)[C@@H](CC(=O)NCc2cccc(C(F)(F)F)c2)[C@]2(C(=O)OC)CCCCC=C12,–,·,·,·
CCCCNC(=O)C1(C)CCCCN1C(=O)c1ccc2c(c1)C(C)(C)CCC2(C)C (stereo unspecified),–,–,20µM,–
COC(=O)c1cc(-c2cc3ccccc3s2)c(=O)n2c1CCC2,–,·,·,·
Cc1ccccc1N=C1SC(CC(=O)Nc2ccc3ccccc3c2)C(=O)N1Cc1ccccn1 (stereo unspecified),–,?,28.2µM,–
COc1ccc(OC)c(CC2C(=O)Nc3ccc(Br)cc32)c1 (stereo unspecified),?,·,?,–
O=C(CSc1nc2ccc(Nc3nc(N4CCCC4)nc(N4CCCC4)n3)cc2s1)NCc1ccco1,–,–,20µM,–
Cn1cc(C(C[N+](=O)[O-])c2ccccc2)c2ccccc21 (stereo unspecified),–,–,12.6µM,–
CCc1ccc(NC(=O)CCn2c(=O)c3cccn3c3ccccc32)cc1,?,–,13µM,–
COc1cc([C@H]2OC[C@H]3[C@@H]2CO[C@H]3c2ccc(O)c(OC)c2)ccc1O,–,–,–,–
O=C(Nc1cc(Br)ccc1O)C1CC(c2c(F)cccc2Cl)=NO1 (stereo unspecified),–,–,–,–
